Measured values from the supplement of paper PMC3334620.
In all, about 33,000 sequences were measured (“E-score (-0.5 to 0.5)”: median about -0.0034, highest 2% from about 0.25 on). This excerpt belongs to a sample that is enriched for the highest values.

The sequences below were run against T1, Yap3 (UniProt P38749) (assay: PBM E-score (8-mer binding enrichment) (E-score (-0.5 to 0.5)); higher = stronger / more preferred TF binding). Conditions: protein concentration: 100 nM; construct: GST-full length.
T1 sequence: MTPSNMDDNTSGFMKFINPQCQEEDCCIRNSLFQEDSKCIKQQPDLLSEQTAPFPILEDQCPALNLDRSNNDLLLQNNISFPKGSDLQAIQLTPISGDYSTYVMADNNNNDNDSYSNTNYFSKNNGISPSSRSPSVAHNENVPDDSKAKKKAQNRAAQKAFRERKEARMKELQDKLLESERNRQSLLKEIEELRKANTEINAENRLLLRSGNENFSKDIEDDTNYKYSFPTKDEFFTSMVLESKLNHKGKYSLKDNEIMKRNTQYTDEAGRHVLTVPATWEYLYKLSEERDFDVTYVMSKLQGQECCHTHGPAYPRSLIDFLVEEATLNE
In short: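 Universal all-10-mer Agilent arrays, fresh or stripped once, were converted to double-stranded form by primer extension. GST-tagged yeast transcription factors from PURExpress in vitro transcription/translation, full-length or DNA-binding domain only, were applied at about 100-200 nM and detected with fluorescent anti-GST. After masliner normalisation, the Universal PBM Analysis Suite scored each ungapped eight-base word together with its reverse complement by E-score.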

Sequence	PBM E-score
TATATTAA	0.315
AATAACAC	0.288
ATTGTTAA	0.17
CATGAACC	0.0622
CATACTGA	0.136
CGGCCCAG	-0.332
AATTTAGT	0.21
CATGTAAG	0.155
GATATATC	0.133
GATGACAC	0.132
AGGAATAA	0.156
GATAAAAA	0.192
AAAATTAA	0.138
CTCCTATA	-0.191
AACTTGAT	0.15
ATTTAACA	0.195
ATAAAGTC	0.133
CATATAAG	0.113
AACGGAAA	0.171
CATAAAAC	0.0691
ATGAATGA	0.106
AGATCGCG	0.0544
ACACCCTG	-0.133
TAAAATTA	0.28
GCCTGCCC	-0.297

Sequence	PBM E-score
AATATGGC	0.0119
ACTACGTC	-0.0702
ATGTATTA	0.178
CTATAGTA	0.156
ATTCTGGA	0.132
CGTAATAA	0.29
CAAATTAC	0.144
GAAAATCC	0.0305
CGGAAATA	0.289
GTCCCGGA	-0.103
TCGCGTAA	0.302
AACGAACA	0.259
ATATACAC	0.171
ATGTAACG	0.164
CTACAAAA	0.0817
ATTATGCG	0.297
CATAACAA	0.18
GAAAGATA	0.217
ATTATTTG	0.197
CTCAGACA	0.087
AAATTCCA	0.269
GCTCTCCA	-0.215
ATTGTCTG	0.11
CTTACTCA	0.164
ACATTTTC	0.125

Sequence	PBM E-score
AACCACCG	-0.0601
CAAATGAC	0.0524
ATATGATG	0.171
AACATACG	0.183
GAACGGTA	0.083
ATCCGTTC	0.057
AAATTCGT	0.312
CTTTTGTC	0.0462
AAGAGCAC	-0.0358
ATACGTAG	0.0583
AATCAATG	0.2
CAAATTAA	0.155
AATATTAA	0.346
ACCACTGC	-0.048
GAGAAGTA	0.0274
AACGCGCG	0.265
ATTATAAT	0.319
TAGTACTA	0.0913
AGTATATC	0.0292
ATCTGTTG	-0.0152
CATTACAC	0.205
CACCACAC	0.096
AATTACGC	0.208
GAACCAAC	0.00249
TGATAACA	0.258

Sequence	PBM E-score
CTTATCTC	0.0941
CTACCTTC	0.0321
CTATATCA	0.264
GTGACTCA	0.0409
ATAATAAA	0.277
CATTTATA	0.215
GCTAATAA	0.144
AACTATAC	0.0711
AAAAATAG	0.225
ACTTGGGC	-0.119
CTCGTCGA	-0.0244
GCATTCAA	0.0939
CTACGTAA	0.135
ACCGCTGG	-0.16
AAAATGGA	0.309
AGAAGGTG	0.029
CGCTGGTC	-0.307
ACCTCTCT	-0.175
CATTAGTA	0.289
CTATATTC	0.151
TAATATTA	0.347
AGATTACG	0.213
CCCATTAA	-0.108
ATTTGTTC	0.321
CTCGTAAG	0.257

Sequence	PBM E-score
CATATTAG	0.184
CATGATTA	0.28
TTACTAAA	0.401
AAAAACGA	0.256
ATATATGC	0.224
ACCCGCAG	-0.0808
GTGACTGA	0.167
AGCTTGAC	-0.0896
AAAATAAA	0.204
ATTACACC	0.215
AAGCTTTG	0.0373
ACGAACCC	-0.133
CTATACTA	0.16
ATTAGTCC	0.207
CTTAAATA	0.092
AACTAGGT	0.154
CAGACAAC	0.0898
AATAGTAT	0.229
AACAAAGT	0.221
AAAGGCAA	0.254
GTATTAGA	0.217
AATATTCT	0.133
AATTCACA	0.238
AAAGGCAG	-0.0629
AAAGTGCT	0.0686

Sequence	PBM E-score
CCGAGCGC	0.00891
GTTACCAA	0.221
CGGATGAC	0.0307
ATCCGTTA	0.284
GACAAAAA	0.315
ATATACTA	0.306
TATAACAA	0.265
CTCTGCAC	-0.173
AGTAAACT	0.0322
CTTGAAAA	0.161
CACATTAC	0.276
ATTGTATG	0.151
CCCACCAA	0.0694
GTATCAAA	0.187
GAATATCA	0.159
AAACAAAA	0.185
CATTGTTC	0.125
AATTTCTG	0.089
ATTAAGGC	0.0716
GACTTTGA	0.00307
CCTAGTCA	0.0001
GTCATTAA	0.3
ATCCAAAG	0.165
GTATATTA	0.211
ATTACCAA	0.271

Sequence	PBM E-score
AAGATAAG	0.0204
TATTAGAA	0.287
CAATGCTG	-0.114
CATCCTTA	-0.00117
GTAAATTA	0.223
ATCCGATG	0.0814
GATGAGAA	0.0962
CCGCGCGC	0.0469
ACGGAAAA	0.107
AATTAGTG	0.269
ACTCGAGC	0.0632
ATATGATC	0.294
AATAATAG	0.2
AATAATCT	0.31
CGCTCGAG	0.0723
CTTATATC	0.218
AAATGGAA	0.0788
ACCTCTCC	-0.165
GTAGTTTA	0.203
GTATAAAA	0.287
CCGCGGCA	0.135
TAATCCAA	0.24
ACTATATA	0.328
ACCAGTTG	0.0294
GATATTCC	0.12

Sequence	PBM E-score
ATTTGACG	0.138
ACCAGGTC	-0.0571
TCCTGTCA	-0.0145
ATCGATGC	0.133
CCGAACCA	-0.116
CCTACCCG	-0.174
CCGCAAAA	0.076
GTAGATTA	0.245
AAATTTCC	0.125
ATTATGTG	0.291
ACATCGAT	0.0921
AATTATCC	0.133
AAGTTATA	0.175
CATTAGTC	0.0988
GACGGGGA	-0.164
AAGATACT	-0.0357
ATTTGTAA	0.373
ATGAAATA	0.288
ATTCACAA	0.294
AAGTCCGC	-0.104
AAATTACG	0.172
GCGTATTA	0.148
GTCCCTTA	0.179
AATATCAT	0.277
ATTTAGTC	0.167

Sequence	PBM E-score
GACAAGAA	0.127
ATTTAAGG	0.0621
ATGACGTG	0.127
AATAAAGA	0.156
GTAATATA	0.354
ATCATAAA	0.193
TAGGTCAA	0.0932
CGCCAACC	-0.193
GTCCGTTA	0.107
ATATCAGG	-0.0437
GTATCTGA	0.133
GCTCCTTA	0.0472
ACACATGT	0.0237
TATGGTCA	0.0184
AACTAGAT	0.0716
ACTAATAG	0.244
ATTACAAA	0.37
CGGTTGAG	-0.052
ACTTCATC	0.0677
